# Measured values from PubChem BioAssay.
# Assay: probe aNOTCH2 binding on compound microarray – biochemical, small-molecule microarray, 635/667 nm fluorescence, primary screen (AID 1121);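 further: score merges feature fluorescence read at 667 nm with its signal to noise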
# Settings: higher = more signal
row,Compound,composite z-score
1,CC(C)[Si]1(C(C)C)OCc2cc(C3CC3)nc(-c3ccc(Oc4ccccc4)cc3)c21,-0.108
2,O=C1NC(=O)C2C1C=CC(C(O)c1ccco1)N2Nc1ccc(Cl)cc1Cl (stereo not given),-0.153
3,Cc1ccc(N2C(=O)c3ccccc3[C@@H](C(=O)NCCCN(C)C)[C@@H]2c2ccc(CO)cc2)nc1,-0.244
4,CCCCCCc1nc(Cc2cc(OC)c(OC)c(OC)c2)cc2c1[Si](C(C)C)(C(C)C)OC2,-0.153
5,CCOC(=O)C1=C[C@@H](C(C)(C)C)N(S(=O)(=O)c2ccc(C)cc2)[C@H]1c1cccc2ccccc12,-0.101
6,COc1cc2c(cc1O)C(c1cccs1)N(Cc1cc3c(cc1Br)OCO3)CC2 (stereo not given),-0.0397
7,C=CCNC(=O)[C@@H]1[C@H]2C(=O)O[C@H](c3ccccc3)[C@H](c3ccccc3)N2[C@H](c2ccccc2OCCO)[C@@]12C(=O)Nc1ccc(C#CCC(C(=O)OC)C(=O)OC)cc12,0.283
8,C=CCN1C(=O)[C@]2(CCS(=O)(=O)c3ccccc3)N=C(c3ccc(OCCCO)cc3)O[C@@H]2c2ccccc21,-0.112
9,CC(c1ccccc1)C(O)C1C=CC2C(=O)N(C)C(=O)C2N1Nc1ccccc1 (stereo not given),-0.0067
10,N#Cc1ccc(NN2C(C(O)c3ccc(Br)cc3)C=CC3C(=O)N(c4ccccc4)C(=O)C32)cc1 (stereo not given),0.357
11,COc1ccc([Si](C)(C)[C@@H]2[C@@H](CCO)O[C@]3(C(=O)N(Cc4cccc(NC(=O)[C@H](C)O)c4)c4ccccc43)[C@H]2C)cc1,-0.0984
12,CCCCC(CC)C(O)C1C=CC2C(=O)N(C)C(=O)C2N1Nc1ccccc1 (stereo not given),-0.0804
13,COCCOC(=O)N1C(=O)[C@@]2(c3cc(C#CCCO)ccc31)[C@H](c1ccc(OCCO)cc1)N1[C@H](c3ccccc3)[C@H](c3ccccc3)OC(=O)[C@H]1[C@@H]2C(=O)Nc1nc2ccccc2s1,0.02
14,[N-]=[N+]=NCc1ccccc1[C@@H]1OC(c2ccc(OCCCO)cc2)=N[C@]1(CCS(=O)(=O)c1ccccc1)C(=O)O,-0.0145
15,O=C1C[C@]2(c3ccc([N+](=O)[O-])cc3)C(=O)N(C3CC3)c3cc(CO)ccc3[C@H]2N1CC12CC3CC(CC(C3)C1)C2,-0.0357
16,CCCC[C@@H]1C[C@H]1[C@@H](NC(=O)c1cccs1)c1ccccc1C(F)(F)F,0.0117
17,O=C(Cc1ccccc1)[C@H]1C2C=CCCC(c3ccccc3)=C2CN1Cc1ccccc1 (stereo not given in full),-0.179
18,COC(=O)[C@]1(CCS(=O)(=O)c2ccccc2)N=C(c2ccc(OCCCO)cc2)O[C@@H]1c1ccccc1N=[N+]=[N-],0.142
19,COCCOC(=O)N1C(=O)[C@@]2(c3cc(C#CC4=CCCCC4)ccc31)[C@H](c1ccccc1OCCO)N1[C@H](c3ccccc3)[C@H](c3ccccc3)OC(=O)[C@H]1[C@@H]2C(=O)N1CCN(c2ncccn2)CC1,-0.154
20,CN(C)C(=O)[C@@]1(Cc2ccccc2)N=C(c2ccc(OCCCO)cc2)O[C@H]1c1ccccc1,0.314
21,COc1ccc(C#Cc2ccc3c(c2)[C@]2(C(=O)N3)[C@H](C(=O)O)[C@H]3C(=O)O[C@H](c4ccccc4)[C@H](c4ccccc4)N3[C@@H]2c2ccc(O)cc2)cc1,-0.0664
22,CCCCC[C@H]1OC[C@@]23C=C(Br)[C@@H](CC12)[C@@]1(CO1)C3=O (stereo not given in full),-0.0907
23,CC1CC/C=C\[C@H]2OC34C=CCN(c5ccc(Cl)cc5)C(=O)[C@H]3N(C(C)CO)C(=O)[C@]4(C)C2C(=O)O1 (stereo not given in full),-0.14
24,COc1cc2c(cc1O)C(C1CC1)N(Cc1cccc(OC(F)(F)F)c1)CC2 (stereo not given),-0.0846
25,COc1cc(C(O)C2C=CC3C(=O)N(C)C(=O)C3N2Nc2ccccc2)cc(OC)c1OC (stereo not given),0.106
26,[N-]=[N+]=NCc1ccccc1[C@H]1OC(c2ccc(OCCCO)cc2)=N[C@@]1(Cc1ccccc1N=[N+]=[N-])C(=O)NCC(O)CO (stereo not given in full),-0.0859
27,COC(=O)[C@@]1(Cc2ccc(OC)cc2)[C@H]2c3cc(C(=O)N(C)C)n(Cc4ccc(OC(F)(F)F)cc4)c3C[C@H]2CN1C(=O)c1ccccc1,0.141
28,C=C(/C(=C/C[C@H](OC(C)=O)c1ccc(CO)o1)c1cnc2ccccc2c1)C(C)C,-0.148
29,Cc1ccc(S[C@]2(C(=O)NCc3ccccc3)CC(=O)N(C3CCCCC3)[C@@H]2c2ccc(CO)cc2I)cc1,-0.133
30,COc1ccc([Si](C)(C)[C@@H]2[C@@H](CC(=O)N3Cc4ccccc4C[C@H]3CO)O[C@]3(C(=O)N(Cc4ccc(N5C(=O)c6cccc7cccc5c67)cc4)c4ccccc43)[C@H]2C)cc1,-0.0728
